What all share (experiment): NCI-60 one-dose screen, 48 h (100 = growth as untreated, 0 = no growth, -100 = all killed)
Holding throughout (details): 10 µM unless noted

In experiment [1] the test system is HCT-15 colon.
For experiment [2], the system named is HT29 colon.
The subject of experiment [3] is SNB-75 CNS.
Experiment [4] relates to SNB-19 CNS.
The subject of experiment [5] is U251 CNS.
The subject of experiment [6] is SK-MEL-5 melanoma.
In experiment [7] the test system is UACC-62 melanoma.
Experiment [8] relates to LOX IMVI melanoma.
The subject of experiment [9] is SK-MEL-28 melanoma.
In experiment [10] the test system is SK-MEL-2 melanoma.
Experiment [11] relates to EKVX NSCLC.
Experiment [12] has as its system SN12C renal.
The subject of experiment [13] is UO-31 renal.
Experiment [14] has as its system TK-10 renal.
Experiment [15] has as its system ACHN renal.
Experiment [16] relates to CAKI-1 renal.
For experiment [17], the system named is A498 renal.
Experiment [18] concerns CCRF-CEM leukemia.
The subject of experiment [19] is MOLT-4 leukemia.
Experiment [20] has as its system PC-3 prostate.

The panel holds about 83,000 compounds, 20% with a hit somewhere; the sample as a whole holds those more often.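 Method: cells in 96-well plates; compound added at one concentration; 48 h incubation; percent growth measured; values under 10 scored active.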 Values without a mark were called inactive. Active and inactive are the calls of the source.

In the case of `COc1cc2cc(Oc3cccc(NC(=O)Nc4cc(C(F)(F)F)cc(C(F)(F)F)c4)c3)c(C)nc2cc1OC`, the growth in [1] was 2.75% (active); in experiment [2], 4.89% (active); in [3], 9.73% (active); in experiment [4], 15.5%; in experiment [5] it was -26.5% (active); in [6], -58.5% (active). The growth is -34.6% (active) in experiment [7]; 1.98% (active) in experiment [8]; 7.66% (active) in [9]; -30.4% (active) in experiment [10]; 2.88% (active) in [11]; 7.69% (active) in [12]. The growth was 11.6% in experiment [13]; 13.2% in experiment [14]; 5.82% (active) in experiment [15]; 6.4% (active) in experiment [16]; -11.5% (active) in experiment [17]; 0.186% (active) in [18].

Consider `CC(=O)Oc1ccc(/C=N/NC(N)=S)nc1`, for which the growth was 92% in [1]; 94.6% in experiment [2]; 8.77% (active) in experiment [3]; 102% in [4]; 51.7% in experiment [5]; 14.6% in experiment [6]. Besides, the growth in [7] is 59.3%; in [8], 47.7%; in experiment [9], 65.7%; in [10] it was 79.2%; in experiment [11] it was 105%; in experiment [12], 73.6%. The growth in experiment [13] was 52.7%; in experiment [14], 108%; in experiment [15], 13.2%; in experiment [16], 49.8%; in experiment [18], 39.3%; in experiment [19] it was 56%.

As to `NC1=NN=C(N)C1=Cc1cc2ccccc2n2nnnc12`, the growth in experiment [1] is 104%; in experiment [2] it was 104%; in experiment [3] it was 94.3%; in experiment [4], 95.8%; in [5], 89%; in experiment [6], 101%. Further, the growth is 93.2% in experiment [7]; 85.1% in experiment [8]; 116% in experiment [9]; 102% in experiment [10]; 77% in experiment [11]; 97.9% in experiment [12]. Further, the growth in experiment [13] is 77.1%; in experiment [14], 114%; in [15] it was 102%; in experiment [16], 91.1%; in experiment [18] it was 97.5%; in [19] it was 94.6%.

Regarding `COc1cc(/C=N/NC(=O)c2cnn3c2NC(c2ccccc2)C3)ccc1Oc1ccccc1` (configuration not stated), the growth is 16.8% in experiment [1]; 0.454% (active) in experiment [2]; 39.2% in [4]; 27.1% in experiment [5]; 19.6% in experiment [20]; 28.1% in experiment [6]. Besides, the growth in experiment [7] is 12.6%; in [8], 37.2%; in [9], 34.9%; in experiment [10] it was 1.74% (active); in [11], 58.1%; in experiment [12], 63.8%. The growth in experiment [13] is 51.5%; in experiment [14] it was 46.8%; in [15], 27.6%; in experiment [16] it was 26%; in [18] it was 29.3%; in experiment [19], 49.7%.

Consider `c1ccc2c(-c3c[nH]c4ccccc34)c3c(cc2c1)[nH]c1ccccc13`, for which the growth is 47% in experiment [1]; 72.5% in experiment [2]; 90.9% in experiment [4]; 70.1% in experiment [5]; 69.9% in experiment [20]; 67.3% in [6]. In addition, the growth in experiment [7] was 68.3%; in experiment [8], 60.1%; in experiment [9], 75.3%; in experiment [10], 50.6%; in experiment [11] it was 77.4%; in [12] it was 80.8%. The growth in [13] was 58.3%; in experiment [14] it was 94.1%; in [15] it was 62.1%; in experiment [16], 63%; in experiment [18] it was 43.9%; in experiment [19] it was 38.2%.

Take `CCSCC1CC(O)(c2ccccc2)CC(c2ccc(F)cc2)O1` (configuration not stated): the growth in experiment [1] was 17.4%; in [2], 2.51% (active); in [4], 36.1%; in experiment [5] it was 20.8%; in experiment [20], 9.83% (active); in experiment [6], -36% (active). Further, the growth was 29.2% in [7]; 4.29% (active) in [8]; 26.9% in [9]; 4.62% (active) in experiment [10]; 15.2% in experiment [11]; -68.9% (active) in experiment [12]. Moreover, the growth in [13] is 28.6%; in experiment [14] it was 21.9%; in experiment [15] it was 3.1% (active); in experiment [16], -25.2% (active); in experiment [18], 22.9%; in experiment [19] it was -11.9% (active).

For the compound `Nc1nc(Nc2ccccc2SSc2ccccc2Nc2nc(N)nc(-c3ccc(C(F)(F)F)cc3)n2)nc(-c2ccc(C(F)(F)F)cc2)n1`, the growth in experiment [1] is 17.2%; in experiment [2], 93.3%; in [4], 58%; in [5], 41.2%; in experiment [20], 29.5%; in experiment [6], 88.9%. Further, the growth in [7] was 68.3%; in experiment [8], 27.5%; in [9] it was 95.6%; in [10], 93.7%; in experiment [11] it was 44.6%; in [12], 57.6%. Moreover, the growth in experiment [13] was -84.6% (active); in experiment [14], 95.4%; in [15] it was 19.9%; in [16] it was -20.3% (active); in [18], 53.6%; in [19] it was 56.2%.

Take `C=C1C(=O)O[C@H]2[C@H]1CC/C(CNC(=O)/C=C/c1ccccc1)=C\CC[C@@]1(C)O[C@@H]21`: the growth in experiment [1] is -72.7% (active); in experiment [2], -22.8% (active); in experiment [4], 52.5%; in [5], 46.1%; in experiment [20], 9.48% (active); in experiment [6] it was 40.6%. Moreover, the growth in [7] was -81.6% (active); in experiment [8], -88% (active); in experiment [9], -38.1% (active); in experiment [10], 40.8%; in experiment [11] it was -16.2% (active); in [13] it was -85.2% (active). For the same compound, the growth in experiment [14] was -47.1% (active); in experiment [15], -34.5% (active); in [16], -88.1% (active); in [18], 1.78% (active); in experiment [19], -26.4% (active).

For the compound `NS(=O)(=O)c1ccc(CCN2C(=O)C=CC2=O)cc1`, the growth was 99.3% in [1]; 97.2% in [2]; 107% in [4]; 104% in experiment [5]; 100% in experiment [20]; 104% in experiment [6]. The growth is 104% in [7]; 97% in experiment [8]; 107% in experiment [9]; 98.2% in experiment [10]; 102% in experiment [11]; 110% in experiment [12]. Besides, the growth was 84.5% in [13]; 89.7% in experiment [14]; 102% in experiment [15]; 94.8% in experiment [16]; 106% in experiment [17]; 99% in experiment [18]. The growth in experiment [19] is 97.4%.
